Experimental data taken from the OligoGym collection.

molecular target: ABCB11; experiment: pooled miR-30 sensor sort-seq; sequence = guide strand; details: shRNA
Note: reference of the scale not given here.

Sequence | sensor-assay potency score (higher = more potent)
TTCTTCTCATCTTGTAACCTTG | -0.836
TAGCTTTTGCATAACTTGGGGT | 0.0681
TAGAGTGAAGTAAACACCTTTC | -0.144
TTGACTATCATCCCGATCTGAG | -0.211
TTCTTGTAACTCAACGTCGTAG | -0.168
TACAACTGCAGAGATCACCCTG | 0.317
TTTGCTGTCATGACCATCTATC | -0.277
TTAGCTTTTGCATAACTTGGGG | -0.00733
TAACCATCTTCTGACATGCAGT | -1.16
TTGCACTCAGTACAACTGCAGA | -1.15
TAGACTTATGATCTACAACAGC | -1.33

molecular target: ABCD4; experiment: as above; details: shRNA

Sequence | sensor-assay potency score (higher = more potent)
TTACAGATCTCACACTTCCAGA | -0.864
ATACCAGTTCCAGTCCACCTGC | -0.984
TCGATCTTCGCTGTCAGTCCTC | -0.221
TAGTCAAAGGTGTTGATGCCGA | -0.776
ATCGGCAGAACCTGAGTCGGGG | -0.759
TGCGATGACAACGTAACTCAGG | -0.631
TTCGCTGTCAGTCCTCCTGGTC | -0.858
TCTCATCATCGGCAGAACCTGA | -0.963
ATCTGCATGTGCTTGAACCTAA | -0.448
